Many of the other results were omitted from the sample, so hits are more common in it than they were.
LmPK inh: inhibitors of Leishmania mexicana pyruvate kinase. Q27686. purified LmPK, Kinase-Glo ATP luminescence, 1 h. Potency, µM (doses to about 57.5 µM), for the others: at the highest dose activity change, negative = inhibition, hits mostly inhibitors. 290,000 tested, 0.37% active. AID 1721; further: potency means the concentration at half of the fitted maximal effect; on the % scale 0 is the no-effect control and ±100 the full control effect
Target sequence (Q27686 whole entry, looked up): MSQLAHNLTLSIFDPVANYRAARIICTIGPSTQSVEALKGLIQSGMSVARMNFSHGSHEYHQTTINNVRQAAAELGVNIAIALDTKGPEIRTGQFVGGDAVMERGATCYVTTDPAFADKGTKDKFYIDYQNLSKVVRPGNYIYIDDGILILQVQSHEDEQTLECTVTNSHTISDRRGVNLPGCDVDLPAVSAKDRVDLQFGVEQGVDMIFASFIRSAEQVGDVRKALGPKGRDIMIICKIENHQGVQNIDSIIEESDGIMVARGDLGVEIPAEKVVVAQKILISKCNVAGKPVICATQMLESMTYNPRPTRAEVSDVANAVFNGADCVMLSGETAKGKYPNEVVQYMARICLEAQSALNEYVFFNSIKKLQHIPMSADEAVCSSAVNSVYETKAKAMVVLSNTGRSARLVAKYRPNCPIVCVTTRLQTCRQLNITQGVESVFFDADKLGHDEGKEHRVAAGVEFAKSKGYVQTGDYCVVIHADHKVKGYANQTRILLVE
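Kinase-Glo luminescence read after 1 h RT reaction of 0.1 nM LmPK with 0.5 mM PEP and 0.1 mM ADP. Activity scaled between uninhibited and enzyme-free controls.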
Tb PYK inh: inhibitors of Trypanosoma brucei pyruvate kinase | Q57TT1 | TbPYK enzyme, Kinase-Glo Plus ATP luminescence, 45 min | Potency, µM (titrated, usually from 76.8 µM), for the others: at the highest dose activity, negative = inhibition, hits mostly inhibitors | 410,000 tested, 0.12% active; further: potency means the concentration at half of the fitted maximal effect; on the % scale 0 is the no-effect control and ±100 the full control effect; nearly all actives have a fitted effect of over 50% in size
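In this concentration-response screen, enzyme-free wells defined baseline while DMSO plates tracked drift. Each reaction combined TbPYK, substrate, compound and 130 uM ADP for 45 min at room temperature. Kinase-Glo Plus luminescence gave the signal.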
CHX counter: counter-screen for Shiga toxin inhibitors: cycloheximide protein synthesis inhibition; max response, %; 300,000 tested, 12% active; cell reporter, cycloheximide protein synthesis inhibition counterscreen; AID 2314; in the data active means max response mostly above about 13%, no sharp cut-off; inactive means mostly below about 14%; further: read at 38.3 µM for the half of the compounds with a filed dose; 0% is about no effect
FBPA Giardia inh: inhibitors of Giardia lamblia fructose-1,6-bisphosphate aldolase; A8B2U2; purified Giardia FBPA; Potency, µM (doses to about 59.6 µM), for inactives: at the highest dose activity, negative = inhibition, actives largely listed as inhibitors; 290,000 tested, 0.71% active; AID 2451; further: potency means the concentration at half of the fitted maximal effect; on the % scale 0 is the no-effect control and ±100 the full control effect; nearly all actives have a fitted effect of over 55% in size
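Giardia FBPA (40 nM reagent) was preincubated 10 min at RT with compound (up to 57.5 uM final), then substrate plus GAPDH/TPI/NAD/arsenate coupling system with diaphorase/resazurin was added; resorufin fluorescence (525/598 nm) was read after 20 min.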
Shiga inhibitor: blocks Shiga toxin action in Vero cells; 290,000 tested, 9.2% active; Vero cells, Shiga toxin protein synthesis inhibition reporter; AID 2315; inhibition, % at 38.7 µM; in the data active means inhibition mostly above about 28%, no sharp cut-off; inactive means mostly below about 43%; further: 0% is about no effect
Sm TGR block: S. mansoni TGR enzyme inhibition | 360,000 tested, 3% active | purified TGR, DTNB reduction, TNB absorbance 405 nm | AID 485364 | Q962Y6 | Potency, µM (series often up to 114 µM), for the others: at the highest dose activity change, negative = inhibition, hits mostly inhibitors; further: potency means the concentration at half of the fitted maximal effect; on the % scale 0 is the no-effect control and ±100 the full control effect; nearly all actives have a fitted effect of over 60% in size
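Kinetic colorimetric format: TGR-catalysed, NADPH-driven DTNB reduction monitored via TNB absorbance. Enzyme dispensed at 20 nM; compound exposure 15 min at room temperature before reaction start.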
An asterisk follows results filed as active; i = inactive; ? = inconclusive; . = not tested or not shown; + = active, no number; [ ] = remark or other dose. Unless noted, the call rests on the fitted dose curve; in most records, active means well fitted curve in the direction sought with a large enough effect; inconclusive means small, poorly fitted or top-dose-only effect, or another doubt; inactive means no such curve, though single readings can be large; an effect the other way counts as inactive or inconclusive.

SMILES	LmPK inh	Tb PYK inh	CHX counter	FBPA Giardia inh	Shiga inhibitor	Sm TGR block
COc1ccc(NC(=O)CC(C(=O)O)C(C)c2ccccc2)cc1 (stereo unspecified)	-3%	5%	2	7%	-2	5%
O=c1c2ccccc2c(=O)n(-c2ccccc2)n1CCCCBr	.	-3%	.	.	.	.
COc1ccc(Cn2c(C(=O)O)c(CNCCc3cc(OC)ccc3OC)c3ccc(C)cc32)cc1	.	3%	.	.	.	6%
CCOc1ccc(-c2cn3c(n2)sc2cc(C(=O)NCCc4ccc(OC)cc4OC)ccc23)cc1	.	0%	.	.	.	-2%
CCOc1cc(CNc2ccc3c(c2)CCC3)ccc1OC	7%	.	35*	-28%	66	?
O=[N+]([O-])c1cccc(CNc2ccc3c(c2)CCC3)c1	-7%	12%	19	?	+	-5%
NS(=O)(=O)c1ccc2nc(NC(=O)c3ccc4ncsc4c3)sc2c1	2%	-5%	9.3*	.	33	6%
COc1ccc(NC(=O)CCCc2ccccc2)c(OC)c1	3%	0%	19*	11%	.	2%
O=C(NC(=S)NCC1CCCO1)c1ccccc1Br (stereo unspecified)	0%	-4%	16	0%	9	-13%
C[C@H](CO)N1C[C@H](C)[C@@H](CN(C)S(=O)(=O)c2ccccc2F)Oc2ncc(C#Cc3cccnc3)cc2C1=O	.	-2%	.	.	.	.
COc1ccc(C(=O)NCCc2csc(-c3ccc(Cl)cc3)n2)cc1	.	6%	.	.	.	10%
O=C(O)c1cc(NC(=S)NC(=O)C(c2ccccc2)c2ccccc2)ccc1Cl	-3%	-11%	-2	23%	-28	-24%[57.1 µM]
O=C(NC1CCCC1)c1cc2ccccc2o1	-8%	-8%	40*	.	56*	10%
c1ccc2c(-c3cn4ccccc4n3)c[nH]c2c1	-1%	.	43*	-10%	142*	-24%
CC(=O)N(CCC(c1ccco1)C(C)C)Cc1ccc(Cl)cc1 (stereo unspecified)	-2%	-4%	2	2%	-6	20µM*
Cc1ccccc1-n1nc2c(c1NC(=O)c1cc3ccccc3o1)CS(=O)(=O)C2	.	-1%	.	.	.	-19%
C=CCN1C(=O)/C(=C\C(C)=C\c2ccccc2)SC1=S	0%	-10%	-4	0%	.	-10%
CC(=O)C[C@@H](O)CC(=O)[C@@H]1OC(=O)CCCCCCc2ccccc21	.	0%	.	.	.	.
Cc1nn(Cc2ccc(F)cc2)c(Cl)c1/C=N/NC(=O)c1cccnc1	0%	5%	5	2%	22	2%
COc1ccc(-c2csc(C(O)c3ccccc3)n2)cn1 (stereo unspecified)	.	0%	.	.	.	.
CC(C)(C)c1ccc(S(=O)(=O)NNC(=O)c2cc3ccccc3[nH]2)cc1	5%	0%	27*	-11%	54*	-39%
O=C(NCc1ccc(Cl)cc1)N1CCc2ccccc2C1	-5%	-5%	29*	-2%	30	-5%
Cc1nnc(Sc2cc(C(=O)NCc3ccco3)c3ccccc3n2)s1	2%	2%	35*	-1%	60	?
CCCN1C(=O)CC(c2ccco2)Sc2ccccc21 (stereo unspecified)	2%	-19%	8	2%	-1	14µM*
CSC1=NSC2=NC(=O)/C(=C\c3ccc(OC(=O)c4ccco4)cc3)C(=N)N12	-11%	-8%	19*	-14%	34*	0%
SMILES	LmPK inh	Tb PYK inh	CHX counter	FBPA Giardia inh	Shiga inhibitor	Sm TGR block
O=C(NCCN1CCOCC1)c1sc2cc(Cl)ccc2c1Cl	1%	3%	17*	2%	45*	0%
CC(=O)N1CCc2c(sc3c2c(=O)n(CCc2ccccc2)c(=O)n3CC(=O)Nc2ccc(C)c(F)c2)C1	.	4%	.	.	.	7%
COc1ccc(/C=C2\Sc3ccc(C(=O)N4CCOCC4)cc3N(C)C2=O)cc1	0%	-10%	8	1%	35	-9%
COc1cccc(CNC(=O)c2sc3nc[nH]c(=O)c3c2C)c1	.	1%	.	.	.	0%
CCCCC(=O)N(C)c1c(CC)nc2c(OCCC)cccn12	.	-3%	.	.	.	.
Fc1cc(F)c2nc(Nc3nc4cc5c(cc4s3)OCO5)sc2c1	-1%	-12%	21*	5%	26	-19%
CN(C(=O)c1cc(COc2c(F)cccc2F)on1)C1CCOC1 (stereo unspecified)	1%	2%	30*	.	32	-3%
Cc1cc(Cl)ccc1OCC(=O)NNC(=O)c1ccco1	-8%	4%	35*	.	35*	-10%
COc1ccccc1-c1cccc([C@@H]2C[C@H]3[C@H](CON3C)CN2C)c1	.	5%	.	.	.	.
CCC1CCc2c(sc(NC(=O)c3cnccn3)c2C(N)=O)C1 (stereo unspecified)	-4%	-18%	-3	10%	.	3%
COC(=O)c1sc(N)c(C(=O)OC)c1COC(=O)c1c(C)noc1C	0%	0%	-2	-2%	-26	-8%
Cc1cc(C)nc(N(C#N)CC(=O)c2ccccc2)n1	-18%	1%	37*	-3%	48*	-25%
CCCc1ccc2oc(C(=O)NCCc3cnn(C)c3)c(C)c2c1	0%	-13%	34*	.	104*	-25%
N#Cc1cc2c(nc1SCC(N)=O)CCCCC2	0%	-6%	18*	7%	107	2%
CC(C)(C)CN1CCNC(=O)C1CC(=O)NCCc1cnn(-c2ccccc2)c1 (stereo unspecified)	3%	-1%	12*	10%	6	?
COCCNC(=O)C1(C)CCCN(C(=O)c2cccc(C(F)(F)F)c2)C1 (stereo unspecified)	.	3%	.	.	.	.
O=C(Nc1cccc(NC(=O)c2nccc3ccccc23)c1)c1ccco1	-2%	3%	45*	-21%	130*	4%
COc1cccc(C(=O)c2c[nH]c(C(=O)NCc3cccs3)c2)c1	7%	-18%	16*	11%	11	1%
CC(C)CCNC(=O)CSc1nc2ccccc2nc1Cc1ccccc1	.	-11%	.	.	.	0%
CCN[C@@H]1CN(CCCOC)S(=O)(=O)c2sc(S(N)(=O)=O)cc21	.	1%[33.2 µM]	.	2%[21.7 µM]	.	.
Cc1ccccc1-n1nc2c(c1NC(=O)c1ccco1)CS(=O)(=O)C2	0%	-1%	0	-4%	-2	45µM*
CC(=O)Nc1ccc(-c2ccnc3c2CC(C)(C(=O)Nc2cccc(C(F)(F)F)c2)O3)cc1 (stereo unspecified)	.	-2%	.	.	.	.
Cc1ccccc1C(=O)Nc1cccc(N)c1	1%	-7%	18*	-21%	31*	-9%
CCOC(=O)C1=CC(OC(CC)CC)C(NC(C)=O)C(N)C1 (stereo unspecified)	.	-4%	.	-4%	.	.
Cn1sccc1=O	.	-1%	.	.	.	-6%

Bioassay records (PubChem BioAssay)
